# Results with a measured potency or affinity are listed apart.
# Legend:
# Klebsiella pneumoniae = conditions: Concentration 20 uM; ASSAY_TEST Inhibition of Bacterial Growth; detection method Absorption (OD600); MEDIA CAMHB; plate type 384well; NBS; CORNING #3640; time 18 hr
# Candida albicans = conditions: 20 µM
# Cryptococcus neoformans = conditions: Concentration 20 uM; ASSAY_TEST Inhibition of Fungal Growth; detection method Resazurin; Absorption (OD600-OD570); plate type 384well; NBS; CORNING #3640
smiles,measurement,setting,value
CO[C@@H]1CN(c2ccc(C#CC3(O)CN4CCC3CC4)c(Cc3ccccc3)n2)C[C@H]1O (stereo not given in full),Inhibition,Klebsiella pneumoniae,0.81%
same,Inhibition,Candida albicans,1.57%
same,Inhibition,Cryptococcus neoformans,0.17%
CC1(C)OB(O)c2ccc(C3=NOC(c4cc(Cl)c(F)c(Cl)c4)(C(F)(F)F)C3)cc21 (stereo not given),Inhibition,Klebsiella pneumoniae,23.09%
same,Inhibition,Candida albicans,3.03%
same,Inhibition,Cryptococcus neoformans,-7.16%
CC(=O)Oc1ccccc1C(=O)Nc1ncc([N+](=O)[O-])s1 [NITAZOXANIDE],Inhibition,Klebsiella pneumoniae,13.55%
same,Inhibition,Candida albicans,26.7%
same,Inhibition,Cryptococcus neoformans,17.15%
Cc1cc(C2=NOC(c3cc(Cl)c(F)c(Cl)c3)(C(F)(F)F)C2)ccc1C(=O)NCc1ccc2c(c1)C(C)(C)OB2O (stereo not given),Inhibition,Klebsiella pneumoniae,14.68%
same,Inhibition,Candida albicans,4.25%
same,Inhibition,Cryptococcus neoformans,-8.68%
Cc1nn(C)c(C)c1NS(=O)(=O)c1c(Cl)cc(-c2ccnc(N3CCNCC3)c2)cc1Cl,Inhibition,Klebsiella pneumoniae,16.22%
same,Inhibition,Candida albicans,6.45%
same,Inhibition,Cryptococcus neoformans,-5.82%
CNCCC(Oc1ccc(C(F)(F)F)cc1)c1ccccc1 (stereo not given) [FLUOXETINE],Inhibition,Klebsiella pneumoniae,7.93%
same,Inhibition,Candida albicans,1.88%
same,Inhibition,Cryptococcus neoformans,2.51%
Cc1nn(Cc2ccccc2)c(Cl)c1C(=O)NC1CCCCCC1,Inhibition,Klebsiella pneumoniae,0.72%
same,Inhibition,Candida albicans,5.99%
same,Inhibition,Cryptococcus neoformans,-4.17%
Nc1c2c(nc3sc4c(c13)CCCC4)CCCC2,Inhibition,Klebsiella pneumoniae,3.88%
same,Inhibition,Candida albicans,0.42%
same,Inhibition,Cryptococcus neoformans,-9.94%
Cc1cccc(C(=O)Nc2ccnc(N(C)C3CCN(CC(C)C)CC3)c2)c1,Inhibition,Klebsiella pneumoniae,8.58%
same,Inhibition,Candida albicans,4.57%
same,Inhibition,Cryptococcus neoformans,-6.76%
CO[C@@H](C(=O)N1Cc2[nH]nc(NC(=O)c3ccc(N4CCN(C)CC4)cc3)c2C1)c1ccccc1 [DANUSERTIB],Inhibition,Klebsiella pneumoniae,10.18%
same,Inhibition,Candida albicans,3.17%
same,Inhibition,Cryptococcus neoformans,-4%
